From publication PMC4336329 (PLoS ONE, 2015)
The whole screen tested about 310,000 compounds, of which about 14,000 (4.5%) showed an effect of 50% or more. Effects have a minus sign here. The sample as a whole holds a higher share of strong results than the screen did.

Each molecule was assayed against human ether-à-go-go-related gene (hERG) potassium channel (human, UniProt Q12809) (assay: primary screen, population patch clamp on CHO cells stably expressing hERG; higher = less effect of the substance).
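Further: peak tail current of the secondary pulse compared with the same well before compound.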

Sequence of human ether-à-go-go-related gene (hERG) potassium channel (Q12809 whole entry, looked up): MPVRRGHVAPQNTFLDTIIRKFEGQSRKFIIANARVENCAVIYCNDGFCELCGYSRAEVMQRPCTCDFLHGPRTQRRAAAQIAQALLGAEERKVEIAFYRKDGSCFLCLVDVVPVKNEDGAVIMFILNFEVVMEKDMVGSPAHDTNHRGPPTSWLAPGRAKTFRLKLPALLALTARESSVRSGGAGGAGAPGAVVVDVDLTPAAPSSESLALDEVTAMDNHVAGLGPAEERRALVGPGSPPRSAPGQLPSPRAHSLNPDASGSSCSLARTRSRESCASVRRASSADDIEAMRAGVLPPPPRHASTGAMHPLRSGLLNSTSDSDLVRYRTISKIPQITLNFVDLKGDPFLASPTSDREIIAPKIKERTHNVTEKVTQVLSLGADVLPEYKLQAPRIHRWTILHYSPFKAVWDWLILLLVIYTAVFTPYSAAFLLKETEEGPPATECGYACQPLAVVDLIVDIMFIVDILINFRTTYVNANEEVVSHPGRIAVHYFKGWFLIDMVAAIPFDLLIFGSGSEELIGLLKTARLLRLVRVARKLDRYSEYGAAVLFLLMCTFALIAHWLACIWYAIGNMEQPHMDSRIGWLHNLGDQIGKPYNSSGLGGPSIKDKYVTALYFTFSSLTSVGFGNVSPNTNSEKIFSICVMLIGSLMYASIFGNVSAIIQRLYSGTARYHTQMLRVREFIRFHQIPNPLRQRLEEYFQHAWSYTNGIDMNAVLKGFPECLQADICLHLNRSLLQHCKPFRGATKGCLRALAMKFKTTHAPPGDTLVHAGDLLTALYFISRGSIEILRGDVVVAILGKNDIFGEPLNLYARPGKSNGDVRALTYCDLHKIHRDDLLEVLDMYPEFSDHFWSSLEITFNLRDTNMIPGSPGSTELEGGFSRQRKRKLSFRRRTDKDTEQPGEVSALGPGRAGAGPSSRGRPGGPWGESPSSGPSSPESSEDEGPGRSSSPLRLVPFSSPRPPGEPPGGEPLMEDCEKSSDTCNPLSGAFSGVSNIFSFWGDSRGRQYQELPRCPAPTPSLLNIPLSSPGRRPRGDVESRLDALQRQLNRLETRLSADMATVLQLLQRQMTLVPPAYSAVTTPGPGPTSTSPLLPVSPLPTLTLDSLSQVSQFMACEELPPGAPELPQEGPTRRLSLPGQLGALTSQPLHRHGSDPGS

Point of comparison: `CCCCN(C(=O)c1ccc2c(c1)OCO2)c1c(N)n(CC(C)C)c(=O)[nH]c1=O`, “hERG current change (%, negative = inhibition) at 10uM” value -6.58%. Against it:
- Cc1ccc2cccnc2c1N — higher, 4.5%
- NC(=O)c1ccccc1NC(=O)C1CCCO1 (stereo not drawn) — higher, 8.51%
- COc1ccccc1CN(C)C(=O)c1ccc(COc2ccccc2)cc1 — higher, 6.77%
- CCOc1cnc(-c2c(-c3ccccc3Cl)noc2C)o1 — higher, -3.56%
- Cc1cccc2c(=O)c(C(=O)NCCc3ccccc3)c[nH]c12 — higher, 21.9%
- CC(=O)Nc1ccc(SCC(=O)c2ccc(Br)s2)cc1 — higher, 19.5%
- Cc1cnc(NC(=O)c2ccco2)s1 — higher, 13.9%
- O=C(Nc1ccccc1C(=O)Nc1ccccc1)c1cccs1 — higher, -0.413%
- COC(=O)C1=CN(Cc2ccccc2)C=C(C(=O)OC)C1c1cc(F)ccc1F — lower, -12.6%
- c1ccc(-c2csc3ncnc(N4CCc5ccccc5C4)c23)cc1 — higher, -1.81%
- O=C(Nc1ccc(F)c(F)c1)c1ccc(-n2cncn2)c([N+](=O)[O-])c1 — lower, -35.7%
- O=C(c1ccc(-n2cncn2)c([N+](=O)[O-])c1)N1CCN(S(=O)(=O)c2ccc(F)c(F)c2)CC1 — lower, -72.7%
- O=C(NNC(=O)c1ccc(-n2cncn2)c([N+](=O)[O-])c1)c1ccc(Cl)cc1 — lower, -9.94%
- O=C(CCCN1C(=O)C2CC=CCC2C1=O)Nc1ccccc1F (stereo not drawn) — higher, 1.61%
- CC(=O)C1C2c3ccccc3OC1(C)N=c1s/c(=C/c3cn(C)nc3C)c(=O)n12 (stereo not drawn) — higher, -0.454%
- O=C(O)c1ccc(-n2cncn2)c([N+](=O)[O-])c1 — higher, 11.6%
- Cc1cccc(N2CCN(c3ccc(C(N)=O)cc3[N+](=O)[O-])CC2)c1C — higher, 21.7%
- O=C(c1ccc(-n2cncn2)c([N+](=O)[O-])c1)N1CCN(c2cccc(Cl)c2)CC1 — lower, -68.5%
- O=C(Nc1cccc(Cl)c1)c1ccc(-n2cncn2)c([N+](=O)[O-])c1 — lower, -35%
- Cc1cccc(N2CCN(C(=O)c3ccc(-n4cncn4)c([N+](=O)[O-])c3)CC2)c1C — lower, -58.9%
- O=C(NNC(=O)c1ccc(-n2cncn2)c([N+](=O)[O-])c1)c1cccc(Cl)c1 — lower, -26.3%
- COc1ccc(C2=NS(=O)(=O)N(C)C(C(=O)Nc3ccc(OC)c(OC)c3)=C2)cc1 — lower, -11.9%
- O=C(CSc1nc2ccc(Cl)cc2[nH]1)c1c[nH]c2ccccc12 — higher, 26.8%
- O=C(c1ccccc1)N1CCN(c2ccc(Cl)cc2)CC1 — lower, -25.1%
- Cc1ccc(C(=O)N2CCC(C(=O)c3c(C)cc(C)cc3C)CC2)cc1 — lower, -38.5%
- COc1ccc(C(=O)C2CCN(C(=O)c3ccc(F)cc3)CC2)cc1 — lower, -28.5%
- O=C(c1ccc(Cl)cc1)N1CCN(c2ccc(F)cc2)CC1 — lower, -34%
- COc1ccc(C(CC(=O)N2CCCC2)c2ccc(F)cc2)cc1 (stereo not drawn) — lower, -71.5%
- COc1cc(OC)cc(C(=O)N2CCC(C(=O)c3ccc(F)cc3)CC2)c1 — lower, -30.8%
- COc1ccc(C(CC(=O)N2CCCC2)C(C)C)cc1 (stereo not drawn) — higher, -2.25%
- COc1ccc(C(CC(=O)N2CCCCC2)C(C)C)cc1 (stereo not drawn) — higher, 15.8%
- COc1cc(OC)cc(OC(=O)C2CCN(C(=O)c3ccc(Cl)cc3)CC2)c1 — lower, -33.9%
- COc1ccc(C(=O)N2CCC(C(=O)c3ccc(F)cc3)CC2)cc1 — lower, -70.2%
- COc1ccc(C(=O)N2CCC(C(=O)c3c(C)cc(C)cc3C)CC2)cc1 — lower, -55.3%
- Cc1ccc(C(=O)N2CCN(c3ccc(Cl)cc3)CC2)cc1 — lower, -61.1%
- CCc1ccc(N(CC(=O)Nc2ccc(NC(C)=O)cc2)S(=O)(=O)c2ccccc2)cc1 — higher, 10.5%
- C#CCn1ccc(O)c(Cc2c(F)cccc2Cl)c1=O — higher, 8.2%
- Cc1cccc(NC(=O)c2cc(-c3ccco3)nc3ccccc23)n1 — higher, 4.05%
- O=C1CN(C(=S)NC(=O)c2ccccc2[N+](=O)[O-])CCN1 — higher, 16.9%
- COc1ccc([N+](=O)[O-])cc1NC(=O)COC(=O)/C=C/c1ccco1 — higher, 1.54%
- COc1ccc(Cl)cc1C(=O)NNC(=O)CSc1nnnn1C — higher, 9.95%
- Cc1cc(-c2ccccc2)nc(SCc2ccc(C(=O)O)cc2)n1 — higher, 23.8%
- COc1ccc(NC(=S)N2CCC(C(=O)c3ccc(OC)cc3)CC2)cc1 — lower, -45.4%
- O=C(c1ccc(Cl)cc1)C1CCN(C(=O)c2ccccc2)CC1 — lower, -34.3%
- COc1ccc(C(=O)C2CCN(C(=O)c3ccc(C)cc3)CC2)cc1 — lower, -66.3%
- COc1ccc(NC(=S)N2CCC(C(=O)c3ccc(C)cc3)CC2)cc1 — lower, -21.9%
- Cc1ccc(C(=O)C2CCN(C(=O)c3ccc(C)cc3)CC2)cc1 — lower, -36.8%
- Cc1ccc(C(=O)N2CCC(C(=O)c3ccc(Cl)cc3)CC2)cc1 — lower, -68.4%
- COc1ccc(C(=O)C2CCN(C(=O)c3ccc(OC)cc3)CC2)cc1 — lower, -77.1%
- COc1ccc(C(=O)C2CCN(C(=O)c3ccco3)CC2)cc1 — lower, -13.4%
- COc1ccc(C(=O)C2CCN(C(=O)Nc3ccc(C)cc3)CC2)cc1 — lower, -9.82%
- CCOP(=O)(OCC)C(NC(=O)c1ccc(OC)c(OC)c1)c1ccccc1 (stereo not drawn) — higher, 9.71%
- COc1ccc(/C(O)=C2\C(=O)C(=O)N(CCN(C)C)C2c2cc(OC)c(OC)c(OC)c2)c(C)c1 (stereo not drawn) — higher, 3.79%
- COc1ccc(NC(=O)/C(N=Nc2cc(S(=O)(=O)Nc3ccc(OC)cc3)ccc2OC)=C(\C)O)cc1 — higher, 24.2%
- O=C(c1cnn2c(C(F)(F)F)cc(-c3ccc(F)cc3)nc12)N1CCc2ccccc2C1 — higher, -3.83%
- COc1ccc(Nc2ncnc3c2cnn3Cc2ccccc2)cc1 — lower, -18.1%
- CC(C)N(C(=O)c1sc2cc([N+](=O)[O-])ccc2c1Cl)C(C)C — lower, -13.4%
- CCOc1ccc(NC(=O)C(CC)n2nc(C)c3c(C)n(-c4ccccc4)nc3c2=O)cc1 (stereo not drawn) — lower, -30.1%
- CCSc1ccccc1C(=O)Nc1cccnc1 — higher, -5.83%
- COc1ccc(-c2[nH]ncc2CN2CCCN(C(=O)c3ccco3)CC2)cc1F — lower, -55.2%
- COc1ccc(-c2[nH]ncc2CN2CCN(C(=O)c3ccco3)CC2)cc1F — lower, -6.81%
- COc1ccc(-c2[nH]ncc2CN2CCC(c3ccncc3)CC2)cc1F — lower, -62.7%
- COCC1CCN(Cc2cn[nH]c2-c2ccc(OC)c(F)c2)C1 (stereo not drawn) — higher, -4.22%
- O=C(c1ccco1)N1CCN(Cc2cn[nH]c2-c2cccc3ccccc23)CC1 — lower, -29.1%
- O=C(c1ccco1)N1CCN(Cc2cn[nH]c2-c2ccc(F)cc2F)CC1 — lower, -12.8%
- Cc1ccccc1CN1CCN(C(=O)c2ccco2)CC1.O=C(O)C(=O)O — higher, 7.41%
- O=C(c1ccco1)N1CCCN(Cc2cn[nH]c2-c2ccc(-c3ccccc3)cc2)CC1 — lower, -59.3%
- COc1ccc(-c2[nH]ncc2CN2CCC(N3CCSCC3)CC2)cc1F — lower, -22.5%
- Cc1cc(NC(=O)CN2CCN(S(=O)(=O)c3ccc4ccccc4c3)CC2)no1 — lower, -14.7%
- CS(=O)(=O)Nc1ccc2c(c1)ncn2CCc1ccccc1 — lower, -26.4%
- O=C1c2ccccc2C(=O)N1CCc1csc(-c2cccc(F)c2)n1 — lower, -22.5%
- Clc1ccc(-n2ncc3c(NCc4cccnc4)ncnc32)cc1Cl — higher, 14.6%
- COc1ccc(-c2csc(NC(=O)CN3C(=O)CCC3=O)n2)cc1OC — higher, 11.4%
- Cc1cccc(OC(C)C(=O)N(Cc2cccs2)C2CCS(=O)(=O)C2)c1C (stereo not drawn) — lower, -14.8%
- COc1ccc(N2CCN(C(=O)CCNS(=O)(=O)c3cccs3)CC2)cc1 — lower, -26%
- COc1ccc(N2CCN(C(=O)CCc3ccc(S(=O)(=O)NC(C)C)cc3)CC2)cc1 — lower, -7.82%
- COc1ccc(N2CCN(C(=O)CNS(=O)(=O)c3ccc(Br)s3)CC2)cc1 — lower, -27.6%
- CCNS(=O)(=O)c1ccc(CCC(=O)N2CCN(c3ccccc3)CC2)cc1 — lower, -16.8%
- CC(C)CNS(=O)(=O)c1ccc(CCC(=O)N2CCN(c3ccccc3)CC2)cc1 — lower, -91.3%
- CC(C)CNS(=O)(=O)c1ccc(CCC(=O)N2CCN(Cc3ccccc3)CC2)cc1 — lower, -35.2%
- CC(C)CNS(=O)(=O)c1ccc(CCC(=O)N2CCN(Cc3ccc4c(c3)OCO4)CC2)cc1 — lower, -54.4%
- O=C(CCc1ccc(S(=O)(=O)NCCc2ccccc2)cc1)N1CCN(Cc2ccc3c(c2)OCO3)CC1 — lower, -48.5%
- COc1ccc(N2CCN(C(=O)CCc3ccc(S(=O)(=O)NCC(C)C)cc3)CC2)cc1 — lower, -57.1%
- O=C(CCc1ccc(S(=O)(=O)NCc2ccccc2)cc1)N1CCN(Cc2ccc3c(c2)OCO3)CC1 — lower, -41.2%
- COc1ccc(N2CCN(C(=O)CCNS(=O)(=O)c3ccc(Br)s3)CC2)cc1 — lower, -50.6%
- CCNS(=O)(=O)c1ccc(CCC(=O)N2CCN(c3ccc(OC)cc3)CC2)cc1 — lower, -8.99%
